Source: PubChem
An excerpt weighted towards active compounds, which were near 1.1% of everything screened.
Integrin act MD = activators of alpha7 integrin expression for muscular dystrophy. AID 624291. 350,000 tested, 0.064% active. Potency, µM (series often up to 38.3 µM), without a hit: at the highest dose activation, actives largely listed as activators. alpha7betagal myoblasts, beta-gal FDG fluorescence, 48 h;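 further: potency means the concentration at half of the fitted maximal effect; 100% = response of the positive control SU9516; nearly all actives have a fitted effect of over 60% in size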
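alpha7betagal+/- myoblasts (passage 13, 250/well) treated 48 h at 37C with compounds at 1:260 dilution of DMSO stock. Lysed, then beta-galactosidase activity read as FDG fluorescence (ex 480/em 540) after 30 min, with pre-read for autofluorescence.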
PI4K2A block = blocks human PI4K2A kinase activity; activity change, negative = inhibition, % at 76.9 µM; 420,000 tested, 0.13% active; purified PI4K2A, ADP-Glo luminescence, 1 h; active compounds read low; in the data active means activity change below about -50%; inconclusive means mostly about -30% to -49%;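 further: -100% = wells without enzyme as full effect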
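Compounds are screened against recombinant PI4K2A using PI as substrate and ATP, the latter dispensed at 300 microM. Reactions run one hour at ambient temperature before ADP-Glo detection; full inhibition defined by wells lacking enzyme.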
TrxR1 substrate = rat thioredoxin reductase 1 substrate activity | 390,000 tested, 0.01% active | Potency, µM (titrated, usually from 114 µM), without a hit: at the highest dose activity change, negative = substrate turnover | purified TrxR1 substrate turnover, NADPH consumption readout | O89049 | AID 588456; further: potency means the concentration at half of the fitted maximal effect; nearly all actives have a fitted effect of over 50% in size
Target sequence (O89049 whole entry, looked up): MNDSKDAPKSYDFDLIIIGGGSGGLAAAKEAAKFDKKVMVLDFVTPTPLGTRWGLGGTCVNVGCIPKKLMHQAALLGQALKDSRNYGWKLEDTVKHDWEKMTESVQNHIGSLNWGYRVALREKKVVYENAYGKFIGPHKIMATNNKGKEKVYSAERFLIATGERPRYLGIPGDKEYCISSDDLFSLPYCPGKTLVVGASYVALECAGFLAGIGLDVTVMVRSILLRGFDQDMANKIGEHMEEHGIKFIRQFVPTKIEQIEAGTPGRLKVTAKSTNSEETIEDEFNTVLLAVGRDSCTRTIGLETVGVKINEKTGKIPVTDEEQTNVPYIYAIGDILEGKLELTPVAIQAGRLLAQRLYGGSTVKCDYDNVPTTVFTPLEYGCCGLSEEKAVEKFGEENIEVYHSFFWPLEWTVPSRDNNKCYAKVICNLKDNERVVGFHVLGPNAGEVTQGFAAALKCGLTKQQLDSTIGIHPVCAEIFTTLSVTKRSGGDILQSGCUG
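Rat TrxR1, dispensed at 90 nM, was prereduced with 400 uM NADPH (final) for 5 min at ~22 deg C, then incubated with compound 15 min before 400 uM selenite. A first-read NADPH fluorescence drop versus no-compound background flagged substrates.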
LDHA block = LDHA (human) enzyme inhibition. P00338. purified LDHA, NADH/diaphorase-resazurin fluorescence; active compounds read low. activity change, % (values are at about 110 or 230 µM). 480,000 tested, 0.15% active; in the data active means activity change below about -30%; inconclusive means mostly about -25% to -30%;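 further: plate controls were DMSO wells for no effect and wells without enzyme for full effect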
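Resorufin fluorescence (ex540/em590), read at 0 and 20 min after diaphorase/resazurin addition, reports the NADH left after a 5 min room-temperature reaction of 2 nM human LDH5 with 0.06 mM NADH and 0.2 mM pyruvate.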
TrxR1 inh = blocks rat thioredoxin reductase 1; O89049; recombinant rTrxR1, NADPH fluorescence consumption, selenite substrate; Potency, µM (top dose mostly 114 µM), without a hit: top-dose activity change, negative = inhibition, actives largely listed as inhibitors; 390,000 tested, 1% active; further: potency means the concentration at half of the fitted maximal effect; nearly all actives have a fitted effect of over 65% in size
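Rat TrxR1 (90 nM in the dispensed reagent) was pre-reduced with 400 uM NADPH for 5 min at room temperature, then incubated with compound for 15 min. After 400 uM selenite was added, NADPH fluorescence (Ex 340/Em 450 nm) was followed for 8 min.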
GALK inhibitor = blocks human galactokinase activity; Purified GALK, Kinase-Glo residual ATP luminescence; Potency, µM (titrated, usually from 57.5 µM), for the others: at the highest dose activity change, negative = inhibition, usual class: inhibitors; 270,000 tested, 0.007% active; AID 1868; further: potency means the concentration at half of the fitted maximal effect
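The enzyme phosphorylates galactose (100 uM) using ATP (35 uM); inhibition is detected as higher residual ATP, quantified by bioluminescence after 1 h reaction at room temperature, pH 8.0.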
* hit, by the source's call; i = inactive; u = inconclusive; x = not tested or not shown; [ ] = remark or other dose. Unless noted, the call rests on the fitted dose curve; in most records, active means well fitted curve in the direction sought with a large enough effect; inconclusive means small, poorly fitted or top-dose-only effect, or another doubt; inactive means no such curve, though single readings can be large; an effect the other way counts as inactive or inconclusive. Unless noted, on the % scale 0 is the no-effect control and ±100 the full control effect.

SMILES	Integrin act MD	PI4K2A block	TrxR1 substrate	LDHA block	TrxR1 inh	GALK inhibitor
CN1c2ccccc2N(C)C1(C)c1ccccc1	-42%	-7	-5%	33	u	1%
CCN1CCN(C(C)C(=O)NC2CCCCC2)CC1 (stereo unspecified)	-3%	1	0%	-31*	30%	-2%
Cn1c(=O)c(/C=C/c2ccccc2)nc2ccccc21	-28%	1	42%	-4	9%	-1%
O=C(CSc1nc2cc(S(=O)(=O)N3CCOCC3)ccc2o1)N1CCOCC1	x	x	x	-4	x	x
COc1c(CNC2CCN(Cc3ccccc3)CC2)c(C)nn1C	x	x	x	-9	x	x
CCOc1ccc(C2Nc3cccc4cccc(c34)N2)cc1OC	-32%	-21	1%	4	28µM*	-2%
O=C1NC(=S)S/C1=C\c1ccc(SCc2ccccc2)o1	24%	-4	0%	-6	25µM*	0%
N#C/C(=C/c1ccc(N2CCOCC2)o1)c1nc2ccccc2[nH]1	16%	-13	5%[57.1 µM]	14	-20%[57.1 µM]	0%
O=C1C2C3C=CC(CNS(=O)(=O)c4ccccc4[N+](=O)[O-])(O3)C2C(=O)N1c1ccccc1 (stereo unspecified)	-4%	5	15%[57.1 µM]	-9	18µM*	-2%
CCOC(=O)C1=C(COC(=O)/C=C/c2ccccc2)NC(=O)NC1C (stereo unspecified)	16%	-3	-1%	-3	17%	x
CSc1c[n+]2c(n1C)CCC2	-2%	6	4%	-34*	12%	3%
CCOc1ccc(NC(=O)CN2C(=O)NC(CCSC)C2=O)cc1 (stereo unspecified)	10µM*	-1	0%	-5	18%	10%
CN(C)Cc1cc(C(C)(C)C)c(O)c(C(C)(C)C)c1	0%	-1	12%[57.1 µM]	2	8.9µM*	-3%
CC(C)CS(=O)(=O)c1oc(-c2ccc(F)cc2)nc1S(=O)(=O)c1ccccc1	x	57	4%	-4	0.32µM*	x
CC(=O)NCc1ccc(C(=O)CSc2nnc(C3CC3)n2Cc2ccccc2)cc1	x	x	x	3	x	x
CCC(=O)Nc1ccc(NC(=S)NC(=O)/C=C/c2ccco2)cc1	-24%	-12	-3%	0	u	0%
Cc1nc([N+](=O)[O-])c(N2CCN(Cc3ccccc3)CC2)n1Cc1ccccc1	-22%	-5	-3%	-8	-1%	1%
CC(=O)N1CCN(C(=O)c2ccc(-c3cccc(C(F)(F)F)c3)o2)CC1	7%	-1	-3%	2	40µM*	x
CC(C)=CCC/C(C)=C/C=N/NC(=S)Nc1ccc(C)cc1	x	x	x	-2	x	x
Cc1ccc(-c2ccccc2NC(=O)CCl)o1	-68%	4	8%[57.1 µM]	-3	-82%	x
COC(=O)c1c(C)oc(C)c1S(=O)(=O)N(C)C1CCCCC1	8%	3	1%	-2	16µM*	-2%
CNc1ccc(Br)cc(C(=O)/C=C/c2ccc(OC)cc2OC)c1=O	-41%	-4	-10%	36	14µM*	0%
Cc1ccc(C2C=C(c3ccc(Cl)cc3)Nc3nc(NC(=O)c4ccco4)nn32)cc1 (stereo unspecified)	x	-1	9%	-1	40µM*	x
CSc1ccc(-c2nc(CSCC(=O)NCc3ccc4c(c3)OCO4)c(C)o2)cc1	x	x	x	7	x	x
Cc1nc([N+](=O)[O-])c(Sc2nc3ccccc3[nH]2)n1Cc1ccccc1	-63%	5	-2%	-3	3.5µM*	0%
SMILES	Integrin act MD	PI4K2A block	TrxR1 substrate	LDHA block	TrxR1 inh	GALK inhibitor
COc1ccc(CN2CCN(Cc3ccco3)CC2)c(OC)c1	-16%	9	-11%[57.1 µM]	-21	11%[57.1 µM]	-2%
O=C(COC(=O)c1cc([N+](=O)[O-])ccc1Cl)NC1CCCC1	-55%	6	-8%	-2	u	8%
c1c2c(cc3sc(N4CCOCC4)nc13)OCCO2	-12%	-51*	1%	-4	3%	11%
CC(NC(=O)/C(C#N)=C/c1ccc([N+](=O)[O-])o1)c1ccccc1 (stereo unspecified)	-59%	-5	-8%	8	7.9µM*	4%
N#Cc1nc(C2CC2)oc1N1CCN(Cc2cccc(Cl)c2)CC1	x	x	x	2	x	x
CCCc1ccc(-c2cc(C(=O)Nc3cccnc3)c3ccccc3n2)cc1	x	x	x	4	x	x
COc1ccc(N2CCN(C(C)C(=O)N3CCCC3)CC2)cc1 (stereo unspecified)	-5%	0	10%	-38*	28%[57.1 µM]	5%
O=C(NCSc1ccccc1)c1ccccc1	1%	-4	1%	-8	34%	x
N#CCSc1nc2c(c(=O)n1Cc1ccco1)C1(CCCC1)Cc1ccccc1-2	-18%	-2	6%	0	45µM*	-1%
Cc1ccc(NC(=O)CN(C)C(=O)Cn2ncc(Cl)c(Cl)c2=O)cc1	-62%	-7	-9%	-2	71µM*	0%
CC(=O)OCCNc1cc(SCc2ccco2)c2nonc2c1[N+](=O)[O-]	-13%	-16	-9%	15	22µM*	0%
O=C(O)C(Oc1ccc2cc(-c3ccc(Cl)cc3)c(=O)oc2c1)c1ccccc1 (stereo unspecified)	13%	2	i	-5	45µM*	1%
CCCC(=O)NC(=S)Nc1c(C)cc(Br)cc1C	-6%	13	-8%	-8	u	x
O=C(COC(=O)c1ccc2c(c1)OCO2)NC1CCS(=O)(=O)C1 (stereo unspecified)	9%	-5	11%	-5	79µM*	3%
COCCn1c(=NC(=O)CCS(=O)(=O)c2ccccc2)sc2cc(C)ccc21	-52%	1	-1%	-1	40µM*	-2%
c1ccc(N2CCSC2c2cccs2)cc1 (stereo unspecified)	x	x	x	-2	x	x
Cc1c(CC(=O)NCCCO)c(=O)oc2cc3c(cc12)CCC(C)(C)O3	-19%	2	384%	-2	56µM*	x
COc1ccc(NC(C)=O)cc1NC(C)C(=O)N(C)Cc1cccc(F)c1 (stereo unspecified)	x	x	x	0	x	x
O=C1/C(=C/c2ccccc2Br)CCc2ccccc21	x	x	x	2	x	x
O=C(c1cccs1)N1C[C@@H](n2cc(C3CC3)nn2)[C@H](O)C[C@@H]1c1ccc(Cl)cc1	11%	2	x	-36*	x	x
O=C(Nc1oc2ccccc2c(=O)c1-c1ccc2c(c1)OCO2)c1ccc(F)cc1	x	x	x	2	x	x
Cc1cc(C)c(S(=O)(=O)NCC(c2cccs2)S(=O)(=O)c2ccccc2)c(C)c1 (stereo unspecified)	x	13	5%[57.1 µM]	9	2.5µM*	x
COC(=O)c1ccccc1NC(=S)NC(=O)c1ccc2c(c1)OCO2	16%	9	2%	-8	8.9µM*	-5%
COc1ccc(S(=O)(=O)Nc2nc3ccccc3nc2Nc2ccc(C)cc2)cc1	x	x	x	-2	x	x
Cc1cc(C(=O)c2ccccc2)cc(C)c1O	-13%	25	8%[57.1 µM]	-1	3%[57.1 µM]	x
